Screening results from PubChem.
Only some compounds are listed: those with a hit (about 4.6% of all), similar ones and a draw of the others.
D1 ag: human D1 receptor agonism. P21728. HEK293 T-REx D1 cells, calcium flux, agonist mode. activation, % at 2 µM. 360,000 compounds, 1% hits. AID 504660; further: 0% is about no effect
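Agonism was scored from calcium flux recorded over 180 s (1 read/s) after pintool compound addition, following a 10-cycle baseline. Cells were inducible force-coupled HEK293 TREx D1, plated overnight at 30 C and loaded with no-wash calcium dye.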
D1 PAM: potentiators of human D1 dopamine receptor. P21728. HEK293 TREx D1 cells, calcium flux, dopamine EC20 potentiation. potentiation, % at 10 µM. 360,000 compounds, 0.036% hits. AID 504651; in the data active means potentiation above about 30%; further: 0% is about no effect
D1 antag: antagonists of human D1 dopamine receptor | P21728 | HEK293 TREx D1 cells, calcium flux, dopamine EC80; hits give low values | activity change, negative = inhibition, % at 10 µM | 360,000 compounds, 3.2% hits | AID 504652; in the data active means activity change below about -30%; further: on the % scale 0 is the no-effect control and ±100 the full control effect
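Allosteric or orthosteric antagonism assessed as attenuation of the calcium response to EC80 dopamine, added 180 s after compound, in induced HEK293 Trex D1 cells loaded with no-wash calcium dye.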
TRHR PAM: TRH receptor (human) allosteric enhancement. P34981. TRHR cells, fluo-8 calcium fluorescence, EC20 TRH enhancement. enhancement, % at 2 µM. 360,000 compounds, 0.66% hits; in the data active means enhancement above about 30%; further: 0% is about no effect
Target sequence (P34981 whole entry, looked up): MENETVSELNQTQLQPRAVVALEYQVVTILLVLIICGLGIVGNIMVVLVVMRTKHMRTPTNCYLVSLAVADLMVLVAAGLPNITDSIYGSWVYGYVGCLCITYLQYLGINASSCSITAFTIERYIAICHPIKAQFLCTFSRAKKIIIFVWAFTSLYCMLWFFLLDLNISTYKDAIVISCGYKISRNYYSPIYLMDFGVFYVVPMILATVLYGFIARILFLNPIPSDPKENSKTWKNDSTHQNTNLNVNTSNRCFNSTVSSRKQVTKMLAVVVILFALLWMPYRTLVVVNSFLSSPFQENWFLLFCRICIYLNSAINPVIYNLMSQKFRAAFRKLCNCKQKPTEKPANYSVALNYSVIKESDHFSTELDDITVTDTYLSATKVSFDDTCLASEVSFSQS
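TRHR-expressing cells loaded with fluo-8 calcium dye were read kinetically (ex 480/em 530) during compound addition, then stimulated with an EC20 of TRH (10 nM final). Enhancement of the Gq-mediated intracellular calcium response was scored.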
TRHR agonist: TRH receptor (human) agonism. P34981. TRHR cells, calcium flux fluo-8, FDSS agonist mode. activation, % at 2 µM. 360,000 compounds, 0.18% hits; further: 0% is about no effect
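TRHR-expressing cells loaded with fluo-8 calcium dye; 23 nL library compound pin-transferred, kinetic FDSS fluorescence (Ex 480/Em 530) recorded about 180 s for agonist-induced calcium release, before a 10 nM TRH EC20 addition for potentiator mode.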
Numbers without * were called inactive. Unless noted, no stated cut-off is given here; in the data, active means activation above about 30%; inactive means the rest.

`COc1ccc(CNC(=O)CSc2ncc3c(n2)-c2cc(Cl)ccc2N(Cc2ccccc2)S3(=O)=O)cc1` gave D1 ag 6, D1 PAM -8, D1 antag -43*, TRHR PAM 4 and TRHR agonist 0.
CCc1noc(C)c1C(=O)Oc1ccc(N(C)S(=O)(=O)c2ccccc2)cc1 was read as D1 ag 36*, D1 PAM 6, D1 antag 4, TRHR PAM 5 and TRHR agonist 0.
Screening O=C(COC(=O)COc1ccccc1[N+](=O)[O-])Nc1ccccc1Br returned D1 ag 5, D1 PAM 4, D1 antag -43*, TRHR PAM 2 and TRHR agonist 0.
For CCc1ccc(Cn2c(CNS(=O)(=O)c3ccc(Cl)s3)nc3cccnc32)cc1 the results were D1 ag 3, D1 PAM -1, D1 antag 27, TRHR PAM 1 and TRHR agonist 0.
Cn1c2ccsc2c2cnn(Cc3ccc(F)cc3)c(=O)c21 was read as D1 ag 0, D1 PAM 2, D1 antag -7, TRHR PAM 2 and TRHR agonist 0.
For COc1ccc(-n2ncc3c(N(C)C4CCCCC4)ncnc32)cc1 the results were D1 ag 4, D1 PAM 1, D1 antag -17, TRHR PAM -14 and TRHR agonist 1.
For Cc1ccc(C)c(S(=O)(=O)N2CCC3(CC2)OCCO3)c1 the results were D1 ag 36*, D1 PAM -3, D1 antag 10, TRHR PAM 1 and TRHR agonist 0.
Screening CC1CCc2nc(NC(=O)c3ccc(N4C(=O)CCC4=O)cc3)sc2C1 (configuration not stated) returned D1 ag 2, D1 PAM 0, D1 antag 7, TRHR PAM 10 and TRHR agonist 0.
`C[C@H](NC(=O)[C@H]1N2C(=O)c3ccccc3C2SC1(C)C)C(=O)N1CCC[C@H]1CO` (some centres not stated) gave D1 ag 40*, D1 PAM -5, D1 antag 7, TRHR PAM -7 and TRHR agonist 0.
For O=C(CNS(=O)(=O)c1ccc([N+](=O)[O-])cc1)N/N=C/c1ccc(O)cc1O the results were D1 ag 9, D1 PAM 4, D1 antag 1, TRHR PAM 4 and TRHR agonist 1.
COc1ccc(CCn2c(=N)c(C(=O)NC3CCCC3)cc3c(=O)n4ccccc4nc32)cc1OC was read as D1 ag 1, D1 PAM -2, D1 antag 8, TRHR PAM -2 and TRHR agonist 1.
CCC1=C(c2ccc(C)cc2)S(=O)(=O)N=C1N1CCC(C(=O)NCCc2ccc(Cl)cc2)CC1 was read as D1 ag 5, D1 PAM -6, D1 antag -11, TRHR PAM 3 and TRHR agonist 0.
Screening CCCCCN(C(=O)CCC(=O)OC(C)C(=O)c1ccccc1)c1c(N)n(CCCC)c(=O)[nH]c1=O (configuration not stated) returned D1 ag 2, D1 PAM 1, D1 antag 16, TRHR PAM -18 and TRHR agonist 0.
For CCN(CC)c1ccc(NS(=O)(=O)c2ccc(-c3coc(C)n3)cc2)c(C)c1 the results were D1 ag 0, D1 PAM -6, D1 antag -34*, TRHR PAM -5 and TRHR agonist -1.
COc1ccc(NC(=O)CCC(=O)N2CCCC2)c([N+](=O)[O-])c1 was read as D1 ag 3, D1 PAM 3, D1 antag -14, TRHR PAM 4 and TRHR agonist -1.
For O=C(Nc1nc2ccccc2n1CCN1CCCC1)C1CCCCC1 the results were D1 ag 0, D1 PAM -2, D1 antag -30*, TRHR PAM -1 and TRHR agonist -1.
CC(C)OC(=O)CC(=O)c1sc2nc3c(cc2c1N)CN(C)CC3 was read as D1 ag 20, D1 PAM 0, D1 antag -6, TRHR PAM 38* and TRHR agonist 0.
Screening Cc1cc(C)c2c(=O)cc(C(=O)Nc3sc4c(c3C(=O)NCC3CCCO3)CCCC4)oc2c1 (configuration not stated) returned D1 ag -1, D1 PAM 0, D1 antag -16, TRHR PAM 2 and TRHR agonist 0.
CC1=C(OC(=O)c2ccccc2)C(C)(C)C(c2ccccc2)OC1=O (configuration not stated) was read as D1 ag 1, D1 PAM -6, D1 antag -38*, TRHR PAM 2 and TRHR agonist -1.
Screening Nc1nc(N(Cc2ccccc2)Cc2ccccc2)nc(C(F)(F)F)n1 returned D1 ag 9, D1 PAM -9, D1 antag -34*, TRHR PAM 3 and TRHR agonist 2.
`CCOc1ccccc1NC(=S)N1CCCCCC1` gave D1 ag 9, D1 PAM 4, D1 antag -37*, TRHR PAM 0 and TRHR agonist -1.
For O=C(NC(=S)Nc1ccc(Oc2ccc(Cl)cc2)cc1)c1ccccc1 the results were D1 ag 7, D1 PAM -9, D1 antag 17, TRHR PAM -6 and TRHR agonist 1.
For Cc1cnc(=O)[nH]c1SCC(=O)Nc1cc(C(F)(F)F)ccc1Cl the results were D1 ag 0, D1 PAM 0, TRHR PAM 2 and TRHR agonist 0.
Cc1cccc(C)c1NC(=O)Cn1nnc(C(=O)Nc2c(C)cccc2C)c1N was read as D1 ag 2, D1 PAM 3, D1 antag 5, TRHR PAM -1 and TRHR agonist -1.
CCN(CC)CCNC(=O)C(C)c1nn(CC)c(=O)c2ccccc12 (configuration not stated) was read as D1 ag 1, D1 PAM 3, D1 antag -57*, TRHR PAM 2 and TRHR agonist 1.
For O=C(CCN=C1NS(=O)(=O)c2ccccc21)OCc1nnc(-c2ccccc2)o1 the results were D1 ag 1, D1 PAM -5, D1 antag 0, TRHR PAM 10 and TRHR agonist -1.
For CCCCNC(=O)c1ccc2c(OCC)n(CCCC)nc2c1 the results were D1 ag 0, D1 PAM -3, D1 antag -1, TRHR PAM -4 and TRHR agonist -1.
For Cc1ccc(NC(=O)c2nc(S(=O)(=O)Cc3ccccc3C)ncc2Cl)cc1C the results were D1 ag 3, D1 PAM -9, D1 antag -40*, TRHR PAM -23 and TRHR agonist -1.
